Sm TGR inh = qHTS Assay for the Inhibitors of Schistosoma Mansoni Peroxiredoxins; Schistosoma mansoni thioredoxin glutathione reductase (TGR), Q962Y6; purified TGR, DTNB reduction, TNB absorbance 405 nm; Potency, µM (top dose mostly 114 µM), actives largely listed as inhibitors; 360,000 tested, 3% active; AID 485364, 2010; also: nearly all actives have a fitted effect of over 60% in size
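First, TGR (20 nM dispensed) and NADPH were mixed with compound. Second, a 15 min room-temperature incubation followed. Third, further NADPH and then DTNB were added to start the reaction. Finally, TNB absorbance was monitored kinetically.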
AmpC no deterg = qHTS Inhibitors of AmpC Beta-Lactamase (assay without detergent) | P00811 | AmpC nitrocefin hydrolysis, absorbance 480 nm, 0.0001% Triton | Potency, µM (highest dose often 57.1 µM), most hits filed as inhibitors | 330,000 tested, 0.52% active | AID 485341, 2010; also: nearly all actives have a fitted effect of over 20% in size
Target sequence (P00811 whole entry, looked up): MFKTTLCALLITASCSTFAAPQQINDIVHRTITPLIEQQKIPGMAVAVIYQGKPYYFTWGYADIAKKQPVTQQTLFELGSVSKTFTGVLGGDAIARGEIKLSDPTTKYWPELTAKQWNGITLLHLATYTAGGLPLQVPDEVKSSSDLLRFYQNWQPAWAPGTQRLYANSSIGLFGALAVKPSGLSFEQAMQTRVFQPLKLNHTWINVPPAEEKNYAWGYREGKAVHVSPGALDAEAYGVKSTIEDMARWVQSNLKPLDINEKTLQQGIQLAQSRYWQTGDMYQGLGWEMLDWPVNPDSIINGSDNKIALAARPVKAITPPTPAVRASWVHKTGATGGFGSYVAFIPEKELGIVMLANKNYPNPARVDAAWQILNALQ
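AmpC (5.3 nM in the dispensed reagent) in 20 mM phosphate pH 7.0 with 0.01% (detergent screen) or 0.0001% Triton X-100 was preincubated with compounds for 15 min at room temperature. Nitrocefin was then added from an 800 uM solution, and hydrolysis was followed at 480 nm.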
AmpC detergent = qHTS Inhibitors of AmpC Beta-Lactamase (assay with detergent); P00811; AmpC hydrolysis of nitrocefin, absorbance 480 nm, 0.01% Triton; Potency, µM (doses to about 114 µM), usual class: inhibitors; 370,000 tested, 0.041% active; also: nearly all actives have a fitted effect of over 25% in size
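20 mM phosphate pH 7.0 + 0.01% (detergent screen) or 0.0001% Triton X-100; 5.3 nM AmpC reagent; cpd preinc 15 min RT; nitrocefin (800 uM stock) to start; A480 q20 s × 4 min; Activity was normalised to no-enzyme and no-compound control wells.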
Pf growth 48h = Primary qHTS for delayed death inhibitors of the malarial parasite plastid, 48 hour incubation | P. falciparum luciferase growth in erythrocytes, 48 h | Potency, µM (doses to about 28.7 µM), hits mostly inhibitors | 310,000 tested, 5.9% active
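Growth was read as firefly luciferase luminescence after a 48 h, 37 C, 5% CO2 exposure of compounds to reporter-bearing P. falciparum cultures (0.1% parasitemia, 2% hematocrit final) in Albumax-supplemented RPMI 1640.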
Pf growth 96h = Primary qHTS for delayed death inhibitors of the malarial parasite plastid, 96 hour incubation | P. falciparum luciferase reporter growth, 96 h | Potency, µM (top dose mostly 28.7 µM), most hits filed as inhibitors | 320,000 tested, 6.9% active | AID 504834, 2011
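Compounds incubated with erythrocytes infected by luciferase-expressing P. falciparum (2% hematocrit, 0.05% parasitemia final) for 96 hours, 37 C in 5% CO2. Growth inhibition scored as decreased luciferase luminescence.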
SARS PLpro yeast = qHTS of Yeast-based Assay for SARS-CoV PLP. AID 485353, 2010. S. cerevisiae expressing SARS-CoV PLpro, growth rescue. Potency, µM (highest dose often 32.9 µM), hits mostly activators. 330,000 tested, 0.19% active; calls by dose curve; also: nearly all actives have a fitted effect of over 55% in size
Numbers stand for hits; [ ] = another dose, or the depositor's remark. Compounds with a hit are over-represented: about 12% of the library has one in this group of screens. Unless noted, calls follow the shape of the dose curve; as a rule, active = well fitted curve in the direction sought with a large enough effect; inconclusive = small, poorly fitted or top-dose-only effect, or another doubt; inactive = no such curve, though single readings can be large; an effect the other way counts as inactive or inconclusive.

`Nc1c(C(=O)Nc2ccc(F)cc2)sc2nc(-c3ccco3)ccc12` gave Sm TGR inh inconclusive, AmpC no deterg inconclusive, AmpC detergent inactive, Pf growth 48h inactive, Pf growth 96h inactive and SARS PLpro yeast inactive.
Screening Cc1cccc2sc(N(CCN(C)C)C(=O)c3ccc4c(c3)OCCO4)nc12 returned Sm TGR inh inactive and AmpC detergent inactive.
For CCOc1ccc(C(=O)N2CCC(c3nc4ccccc4o3)CC2)cc1 the results were Sm TGR inh inactive and AmpC detergent inactive.
For CCCCCCCCCCCC[n+]1ccc2ccccc2c1 the results were Pf growth 48h 0.301µM and Pf growth 96h 3.01µM.
COc1ccccc1Oc1ccc2c(c1)C(=O)N(c1cccc(O)c1)C2=O was read as Sm TGR inh inactive, AmpC no deterg inactive, AmpC detergent inactive, Pf growth 48h 2.6µM, Pf growth 96h inactive and SARS PLpro yeast inactive.
`CCOC(=O)c1c(-c2ccccc2)csc1NC(=O)c1ccc(N2C(=O)CCC2=O)cc1` gave Sm TGR inh inactive, AmpC no deterg inactive, AmpC detergent inactive, Pf growth 48h inactive, Pf growth 96h inactive and SARS PLpro yeast inactive.
`Cc1ccc(N=Nc2c(O)ccc3n[nH]nc23)cc1` gave Sm TGR inh 31.6µM, AmpC no deterg inactive, AmpC detergent inactive, Pf growth 48h inactive, Pf growth 96h inactive and SARS PLpro yeast inactive.
`CCC(=O)Nc1cccc(NC(=O)CSc2nnnn2Cc2ccccc2)c1` gave Sm TGR inh inactive, AmpC no deterg inactive, AmpC detergent inactive, Pf growth 48h inactive, Pf growth 96h 2.1µM and SARS PLpro yeast inactive.
CCOc1ccc(-c2[nH]ncc2Oc2ccccc2OCC)c(O)c1 was read as Sm TGR inh inactive, AmpC no deterg inactive, AmpC detergent inactive, Pf growth 48h 5.9µM, Pf growth 96h inconclusive and SARS PLpro yeast inactive.
`Cc1ccc(S(=O)(=O)C(CNC(=O)c2ccc(F)c(F)c2)c2ccco2)cc1` (stereo unspecified) gave Sm TGR inh inactive and AmpC detergent inactive.
COc1ccc(OC)c(C2CC(=O)N3CN(c4ccc(C)c(Cl)c4)CSC3=C2C#N)c1 (stereo unspecified) was read as Sm TGR inh 20µM, AmpC no deterg inactive, AmpC detergent inconclusive, Pf growth 96h inconclusive and SARS PLpro yeast inactive.
`COc1ccc(NC(=O)c2ccc(COc3ccc(C)cc3)o2)cc1` gave Sm TGR inh inactive, AmpC no deterg inactive, AmpC detergent inactive, Pf growth 48h inactive, Pf growth 96h 5.22µM and SARS PLpro yeast inactive.
For N#CC1=C2SCN(C3CCCCC3)CN2C(=O)CC1c1ccc(Cl)cc1 (stereo unspecified) the results were Sm TGR inh 7.9µM and AmpC detergent inactive.
CN(C)c1ccc(/C=C/c2cc[n+](C)c3ccccc23)cc1 was read as AmpC no deterg inactive, AmpC detergent inactive, Pf growth 48h 1µM, Pf growth 96h inconclusive and SARS PLpro yeast inactive.
O=C(N/N=C/c1cc([N+](=O)[O-])ccc1N1CCCCCC1)c1ccccn1 was read as Sm TGR inh inactive, AmpC no deterg inactive, AmpC detergent inactive, Pf growth 48h inconclusive, Pf growth 96h inconclusive and SARS PLpro yeast inactive.
For COC(=O)c1c(-c2cccc(C)c2)csc1NC(=O)C1CCCO1 (stereo unspecified) the results were Sm TGR inh inactive, AmpC no deterg inactive, AmpC detergent inactive, Pf growth 48h 13µM, Pf growth 96h inactive and SARS PLpro yeast inactive.
Screening COc1ccc(C(=O)c2ccc([N+](=O)[O-])cc2Cl)cc1 returned Sm TGR inh 12.6µM, AmpC no deterg inactive, AmpC detergent inactive, Pf growth 48h inactive, Pf growth 96h inactive and SARS PLpro yeast inactive.
Screening CC(C)[C@@H](COc1ccccc1)N1CCN(Cc2ccccc2)CCC1=O returned Sm TGR inh inactive, AmpC no deterg inactive, AmpC detergent inconclusive, Pf growth 48h inconclusive, Pf growth 96h 6.6µM and SARS PLpro yeast inactive.
For O=C(CC1N=C2c3ccccc3N=C(SCc3ccccc3Cl)N2C1=O)NCc1cccs1 (stereo unspecified) the results were Sm TGR inh inactive and AmpC detergent inactive.
For O=C(Nc1cccc(-c2cccc(Cl)c2)c1)C1CCN(CC2CCOC2)CC1 (stereo unspecified) the results were Sm TGR inh inactive, AmpC no deterg inactive, AmpC detergent inactive, Pf growth 48h 8.3µM, Pf growth 96h inactive and SARS PLpro yeast inactive.
`CS(=O)(=O)Cc1nc2ccccc2oc1=O` gave Sm TGR inh inconclusive, AmpC no deterg inactive, AmpC detergent inactive, Pf growth 48h inconclusive, Pf growth 96h 6.6µM and SARS PLpro yeast inactive.
CN1CCN(C(=S)NC(=O)c2ccccc2Br)CC1 was read as Sm TGR inh inactive, AmpC no deterg inactive, AmpC detergent inactive, Pf growth 48h inactive, Pf growth 96h 1.9µM and SARS PLpro yeast inactive.
Screening COc1ccc(OC)c(C2=C/C(=C/c3ccccn3)C(=O)O2)c1 returned Sm TGR inh inactive, AmpC no deterg inactive, AmpC detergent inactive, Pf growth 48h inconclusive, Pf growth 96h 5.2µM and SARS PLpro yeast inactive.
O=C(O)CC1C(=O)NCCN1C/C=C/c1ccccc1 (stereo unspecified) was read as Sm TGR inh 40µM, AmpC no deterg inactive, AmpC detergent inconclusive, Pf growth 48h inactive, Pf growth 96h inactive and SARS PLpro yeast inactive.
`COC(=O)C1C/C(=N/NS(=O)(=O)c2ccc(C)cc2)CS1` (stereo unspecified) gave Sm TGR inh 13µM, AmpC no deterg inactive, AmpC detergent inactive, Pf growth 48h inactive, Pf growth 96h inactive and SARS PLpro yeast inactive.
`COc1ccc(S(=O)(=O)N2CCCCC2)cc1NC(=O)CCCOc1ccccc1` gave Sm TGR inh inactive, AmpC no deterg inactive, AmpC detergent inactive, Pf growth 48h inconclusive, Pf growth 96h inactive and SARS PLpro yeast inactive.
`O=C(Nc1ccc2oc(=O)ccc2c1)c1ccc(-c2cccc([N+](=O)[O-])c2)o1` gave Sm TGR inh 50.1µM, AmpC no deterg inactive, AmpC detergent inactive, Pf growth 48h 4.15µM, Pf growth 96h inconclusive and SARS PLpro yeast inactive.
CCn1c(C)c2c(C)nnc(C)c2c1C was read as Sm TGR inh 45µM, AmpC no deterg inactive, AmpC detergent inactive, Pf growth 48h inactive, Pf growth 96h inconclusive and SARS PLpro yeast inactive.
O=c1c2sc(-c3ccccc3)cc2nc2n1CCCCC2 was read as Sm TGR inh inactive, AmpC no deterg inactive, AmpC detergent inactive, Pf growth 48h inactive, Pf growth 96h inactive and SARS PLpro yeast inactive.

High-throughput results deposited in PubChem BioAssay by National Center for Advancing Translational Sciences (NCATS).
